Assay results from PubChem BioAssay AID2172 (The Scripps Research Institute Molecular Screening Center, 2009).
This is one part of the list. The source made the active and inactive calls. The rule behind the calls is not given here.

Experiment: DNA intercalator displacement (FID) – biochemical, fluorescence, counter-screen for HCV NS3 helicase inhibitor project, dose response (AID 2172)
Conditions: fluorescent intercalator displacement from DNA

Row | Compound | IC50
1 | Cc1cc(N2C(=O)C(O)=C(C(=O)c3ccc(C)o3)C2c2ccc(OCc3ccccc3)cc2)no1 (centres undefined) | > 79.4 µM (inactive)
2 | Cc1cc(O)c(C(=O)/C=C/c2c(F)c(F)c(F)c(F)c2F)c(=O)o1 | > 79.4 µM (inactive)
3 | CC(Oc1ccccc1)C(=O)Nc1oc(-c2ccco2)c(-c2ccco2)c1C#N (centres undefined) | > 79.4 µM (inactive)
4 | Cc1ccc(/C=C/C(=O)Nc2ccc([N+](=O)[O-])c(NC(=O)/C=C/c3ccc(C)o3)c2)o1 | > 79.4 µM (inactive)
